# This is a sample that favours compounds with a hit; in the whole collection about 19% have one here.
# Chronic BCR inh: inhibitors of chronic active B-cell receptor signaling | 340,000 compounds, 0.05% hits | AID 493014 | Potency, µM (top dose mostly 46.1 µM), for the others: at the top dose activity change, negative = inhibition, hits mostly inhibitors | ABC-DLBCL IkBa-CBG/CBR reporter, luminescence ratio, 4 h; active = well fitted inhibition curve with a large enough effect in the signal ratio, with a control signal flat, not every such curve was filed as active; inconclusive = small, poorly fitted or top-dose-only effect, or effect the other way, or a change in a side signal; the % refers to the signal ratio;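 note: potency is the fitted concentration of half-maximal effect; plate controls were basal doxycycline-induced cells for no effect and cells given 10 µM MG132 for full effect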
#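 TMD8 human ABC-DLBCL cells with doxycycline-inducible IκBα–green luciferase fusion and unfused red luciferase, in 0.5% FBS medium; compounds up to 46 uM, 4 h at 37C. Green/red luminescence ratio, filter-overlap corrected, fitted to concentration-response curves.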
# TDP1 cell noCPT: qHTS for Inhibitors of human tyrosyl-DNA phosphodiesterase 1 (TDP1): qHTS in cells in absence of CPT; 420,000 compounds, 15% hits; AID 686978, 2013; Potency, µM (series often up to 46.2 µM), inactives show at the top dose activity change, negative = growth inhibition, hits mostly inhibitors; DT40 Tdp1-/- hTDP1 cells, no CPT, ATP luminescence, 48 h; note: potency is the fitted concentration of half-maximal effect; % is set by controls: 0 for no effect and ±100 for the full control effect; nearly all actives have a fitted effect of over 55% in size
#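 DT40 Tdp1-/-;hTDP1 cells, no CPT (DMSO vehicle only), 400 cells/well; compounds pin-transferred; ≥48 hr, 37 °C; CellTiter-Glo 30 min RT dark, luminescence read.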
# SW480 rerep: DNA re-replication induction in SW480 cells | 340,000 compounds, 1.8% hits | AID 624297 | SW480 DNA re-replication, Hoechst DNA content imaging, 48 h | Potency, µM (top dose mostly 46.1 µM), inactives show at the highest dose re-replication activation, usual class: activators; note: potency is the fitted concentration of half-maximal effect; % of control where 0% means no effect; nearly all actives have a fitted effect of over 55% in size
#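 Treated cells incubate 48 hr (37 C, 5% CO2), are stained 40 min with Hoechst, and nuclear fluorescence is enumerated; a rise in nuclei with high DNA signal marks re-replication.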
# IL1B secr inh: blocks inflammasome-driven IL-1 beta release. THP-1 LPS/ATP IL-1B secretion, AlphaLISA, 16 h; stronger effect = lower value. activity change, % at 57.5 µM. 360,000 compounds, 4.7% hits; in the data active = activity change below about -50%; inconclusive = mostly about -30% to -49%; note: % is set by controls: 0 for no effect and ±100 for the full control effect
#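 THP-1 cells pretreated 1 hr with compounds (up to 57.5 uM final), then stimulated with LPS (250 ng/mL final) plus ATP (1.25 mM final); secreted IL-1B measured by AlphaLISA after 16 hr, decreased signal indicating inhibition.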
# TDP1 cell CPT: growth inhibition of DT40 Tdp1-/-;hTDP1 cells with camptothecin (screen for TDP1 inhibitors) | chicken DT40 Tdp1-/-;hTDP1 cells + 20 nM CPT, ATP luminescence, 48 h | Potency, µM (doses to about 46.2 µM), for inactives: top-dose activity change, negative = growth inhibition, actives largely listed as inhibitors | 420,000 compounds, 12% hits; note: potency is the fitted concentration of half-maximal effect; % is set by controls: 0 for no effect and ±100 for the full control effect; nearly all actives have a fitted effect of over 55% in size
#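 Chicken DT40 Tdp1-/- cells complemented with human TDP1, 400 cells/well, exposed to compounds plus 20 nM camptothecin for at least 48 h at 37 C; viability read as ATP content by CellTiter-Glo luminescence.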
# MCF10A rereplic: inducers of DNA re-replication in MCF 10A breast cells; MCF 10A DNA re-replication, Hoechst nuclear intensity, 48 h; Potency, µM (titrated, usually from 46.1 µM), for inactives: at the highest dose activity, positive = re-replication, hits mostly activators; 350,000 compounds, 2.9% hits; AID 624296; note: potency is the fitted concentration of half-maximal effect; % of control where 0% means no effect; nearly all actives have a fitted effect of over 50% in size
# Active calls of the source: *; ? = inconclusive; nt = no result shown; [ ] = remark or other dose. Unless noted, calls come from the whole dose curve; as a rule, active = well fitted curve in the direction sought with a large enough effect; inconclusive = small, poorly fitted or top-dose-only effect, or another doubt; inactive = no such curve, though single readings can be large; an effect the other way counts as inactive or inconclusive.
SMILES,Chronic BCR inh,TDP1 cell noCPT,SW480 rerep,IL1B secr inh,TDP1 cell CPT,MCF10A rereplic
CCN(C[C@H]1N[C@@](CC)(C(=O)OC)[C@H]2C(=O)N(Cc3ccccc3)C(=O)[C@@H]12)S(=O)(=O)c1ccc(C(C)(C)C)cc1,0%,23µM*,6%,-15,13µM*,0%
CCCCCCCCCCCCCCCC[n+]1ccc(C)cc1,nt,0.5µM*,nt,nt,0.89µM*,nt
CCN(CC)S(=O)(=O)c1ccc(N2CCOCC2)c(NC(=O)c2ccco2)c1,-5%,?,-6%,15,?,2%
C=CCOc1ccc(NC(=O)C(=O)NCCCn2ccnc2)cc1,-3%,-8%,-4%,10,-14%,0%
Cc1ccc(S(=O)(=O)N2[C@H](CC(=O)c3cccs3)OC[C@@H]2C)cc1,nt,23µM*,nt,23,?,nt
COC(=O)N/N=C/c1ccc([N+](=O)[O-])s1,7%,15µM*,?,-17,13µM*,-8%
CC(C)c1ccccc1NC(=O)Nc1nnc([C@H]2C[C@H](O)[C@@H](CO)O2)s1,nt,-9%,nt,17,-11%,nt
CCOc1ccc(S(=O)(=O)/N=C(\N)c2ccccc2)cc1,1%,12µM*,23%,-11,23µM*,-5%
O=C(NC1CC1)c1cc(=S)[nH]c2ccccc12,-1%,-7%,0%,13,-16%,-2%
CC1CCCN(C2=C(NS(=O)(=O)c3ccc(Br)cc3)C(=O)c3ccccc3C2=O)C1 (centres undefined),-6%,12µM*,-1%,-9,?,?
Cc1cc(C(=O)CN2C(=O)NC3(CCCCC3)C2=O)c(C)n1Cc1ccc2c(c1)OCO2,-1%,23µM*,-4%,39,8.2µM*,?
c1cnc(-c2nnc3n2CCCCC3)cn1,5%,-20%,?,21,3%,1.5µM*
CCOC(=O)c1c(C)nc2sc(C(N)=O)c(N)c2c1-c1ccc(OC)cc1,?,21µM*,2%,-3,?,9%
Nc1nc(Nc2ccccc2)nc(NC2CCCCC2)c1[N+](=O)[O-],?,?,9.2µM*,-88*,13µM*,?
CCOc1ccc(NC(=S)N(Cc2ccc(Cl)cc2)Cc2ccco2)cc1,20%,?,-3%,?,?,3%
Cc1ccc(C(=O)N/N=C\c2ccccc2[N+](=O)[O-])cn1,?,14%,0%,3,-1%,-3%
CC(=O)OC(C)OC(=O)C(C)c1ccc(-c2ccccc2)c(F)c1 (centres undefined),nt,-10%,nt,nt,0%,nt
COCc1ccc(CN2CCOc3c(cc(-c4ccc(SC)cc4)cc3OC)C2)o1,nt,-21%,nt,nt,1%[9.04 µM],nt
OC(c1ccc(F)cc1)c1ncc(-c2ccc(Oc3ccccc3)cc2)[nH]1 (centres undefined),nt,16µM*,nt,-4,?,nt
CN(C)c1nnc(-c2ccc(Cl)cc2)o1,1%,-4%,-5%,-9,14%,1%
CCCCC(=O)N1CC(=O)Nc2ccc(F)cc2C1c1ccccc1 (centres undefined),6%,-4%,1%,9,3%,3%
O=C(c1cc(C2CC2)on1)N1CCCC(N2CCN(c3ccc(F)cc3)CC2)C1 (centres undefined),0%,-22%,-9%,1,-18%,-2%
COc1ccc(NC(=O)c2sc3nc(C)c(C(=O)Nc4ccc(C)cc4C)c(-c4ccc(Cl)cc4)c3c2N)cc1,nt,-6%,nt,nt,-4%,nt
CC(=O)Nc1ccc(NC(=O)c2ccc3c(c2)CCN3S(=O)(=O)c2ccc(C)cc2)cc1,nt,-1%,nt,nt,-10%,nt
CCOc1ccc(NS(=O)(=O)c2ccc(C(=O)NCC(c3ccc(OC)cc3)N3CCOCC3)cc2)cc1 (centres undefined),-4%,?,7%,-9,-27%,14%
COc1cc(OC)c(NC(=O)CC2SC(N)=NC2=O)cc1Cl (centres undefined),nt,-19%,nt,-3,-16%,nt

# Screens deposited in PubChem BioAssay by National Center for Advancing Translational Sciences (NCATS).
